Only a selection was taken, and hits are over-represented in it overall.
TcdB inh – TcdB glycohydrolase inhibitors, primary screen, biochemical, single point, plate reader; 350,000 tested, 0.24% active; inhibition, % at 9.99 µM; TcdB glycohydrolase enzymatic assay; Toxin B (Clostridioides difficile), P18177; in the data active = inhibition above about 10%
BoNT-A LC inh2 – BoNT/A light chain protease inhibitors, primary screen, biochemical, flow cytometry, MLPCN library | Botulinum neurotoxin type A light chain protease (Clostridium botulinum A str. ATCC 3502) | multiplex microsphere protease substrate cleavage | inhibition, % at 10 µM | 360,000 tested, 0.17% active; note: plate controls were buffer without enzyme for full effect and enzyme alone for no effect
Anthrax LF inh2 – Bacillus anthracis LF protease inhibitors, primary screen, biochemical, multiplex microsphere, MLPCN library; multiplex microsphere protease cleavage assay; inhibition, % at 10 µM; 360,000 tested, 0.12% active; AID 588501, 2011; note: plate controls were buffer without enzyme for full effect and enzyme alone for no effect
BoNT-F LC inh – BoNT/F light chain protease inhibitors, primary screen, biochemical, flow cytometry, MLPCN library; Botulinum neurotoxin type F light chain protease (Clostridium botulinum); Multiplex microsphere protease cleavage assay; inhibition, % at 10 µM; 360,000 tested, 0.22% active; AID 588497, 2011; in the data active = inhibition above about 35%, passing the limit was not always enough; inconclusive = no clear call, values can overlap the other calls; note: plate controls were buffer without enzyme for full effect and enzyme alone for no effect
Bead autofluor – flagged as autofluorescent in microsphere protease counterscreen | 360,000 tested, 3.1% active | compound autofluorescence counterscreen, microsphere flow cytometry; stronger effect = higher value | fluorescence intensity (test concentration not listed) | AID 624483; in the data active = fluorescence intensity above about 16000; inconclusive = no clear call, values can overlap the other calls
* = called active by the depositor; ? = inconclusive; . = no result shown. Cut-off read from the data, not from the text of the source, unless noted: active = inhibition above about 30%; inconclusive = no clear call, values can overlap the other calls; inactive = below that.

SMILES	TcdB inh	BoNT-A LC inh2	Anthrax LF inh2	BoNT-F LC inh	Bead autofluor
CS(=O)(=O)c1ccc(C(=O)N2CCc3ccccc3C2)cc1	5	0	-3	-4	3108
COc1ccc(S(=O)(=O)N(C)C[C@H]2Oc3ccc(NC(=O)Nc4c(C)noc4C)cc3C(=O)N([C@@H](C)CO)C[C@H]2C)cc1	0	.	.	.	.
CCCn1c(=S)[nH]c2cc(OC)c(OC)cc2c1=O	2	-1	-1	-2	22976*
O=C(Nc1ccc2c(c1)OCCO2)c1ccc(S(=O)(=O)N2CCCCC2)cc1	2	0	-4	-2	16458*
CCOc1cc(CNn2nnnc2N)ccc1OCC(=O)NC(C)(C)C	0	-2	0	-4	16985*
C[C@@H]1CN([C@@H](C)CO)C(=O)Cc2cc(NC(=O)CCN3CCOCC3)ccc2O[C@H]1CN(C)Cc1ccncc1	0	.	.	.	.
O=C(O)c1ccccc1C(=O)N1CCN(Cc2ccc3c(c2)OCO3)CC1	-1	-3	15	-18	3918
C[C@@H]1CN([C@H](C)CO)C(=O)Cc2cc(NS(C)(=O)=O)ccc2O[C@H]1CN(C)S(=O)(=O)c1ccc(Cl)cc1	-1	.	.	.	.
CCCC(=O)c1c(O)[nH]c(=O)[nH]c1=O	0	-1	2	-2	22341*
O=C(Nc1cc(C(=O)N2CCCC2)ccc1N1CCCC1)C1CC1	0	?	-1	-3	22662*
O=C1CCCC(O)=C1N=Nc1ccc(C(=O)O)cc1	-1	-1	-7	-5	5984
O=C(CNC(=O)c1ccco1)OCc1c(F)cccc1Cl	.	?	-2	4	20975*
CCOC(=O)c1oc2ccccc2c1NC(=O)c1ccc(S(=O)(=O)N2CCCC2)cc1	0	2	0	2	20008*
COc1ccc(NC(=O)C2=C(C)NC(=O)NC2c2cccc(OC)c2OC)c(OC)c1 (stereo unspecified)	.	?	3	0	20365*
N#Cc1cccc(NC(=O)CSc2ccc3c4c(cccc24)C(=O)c2ccccc2-3)c1	.	44*	28	43*	7954
O=C(Nc1ccc2c(c1)[C@H]1C[C@@H](CC(=O)N3CCCCC3)O[C@@H](CO)[C@H]1O2)C1CCC1	1	.	.	.	.
CC(=O)N1CC2(C1)[C@H](c1ccc(-c3ccc(C#N)cc3)cc1)[C@H](CO)N2CCC(F)(F)F	-1	.	.	.	.
O=C(C[C@@H]1C=C[C@@H](NC(=O)Nc2ccc(F)cc2)[C@H](CO)O1)NCc1cccc(F)c1	0	.	.	.	.
CCS(=O)(=O)N1CCCCN2[C@@H](CO)[C@H](c3ccc(C#CC(C)(C)O)cc3)[C@@H]2C1	1	.	.	.	.
COc1cccc(C(=O)N2CCCc3ccccc32)c1	.	-3	-2	-11	17528*
O=C(Nc1ccccc1)N1CCCCN2[C@@H](CO)[C@@H](c3ccc(C#Cc4ccccn4)cc3)[C@@H]2C1	-7	.	.	.	.
CC(=O)c1cccc(N(CC(=O)Nc2ccc(F)cc2F)S(C)(=O)=O)c1	.	1	-4	1	22378*
C[C@@H]1CN([C@@H](C)CO)C(=O)c2cccc(NC(=O)Nc3ccccc3)c2O[C@@H]1CN(C)S(=O)(=O)c1ccc(Cl)cc1	1	.	.	.	.
COc1ccc(S(=O)(=O)N(C)C[C@H]2OCCCC[C@H](C)Oc3ccc(NS(=O)(=O)c4ccc(C)cc4)cc3C(=O)N([C@@H](C)CO)C[C@@H]2C)cc1	1	.	.	.	.
O=C(CCS(=O)(=O)Cc1ccc(Cl)cc1)NCCCN1CCN(c2ccccc2F)CC1	.	-3	0	-6	22031*
SMILES	TcdB inh	BoNT-A LC inh2	Anthrax LF inh2	BoNT-F LC inh	Bead autofluor
CSc1ccccc1C(=O)NCCOc1ccccc1C	0	0	2	-3	3993
Cc1cc(C)cc(CSCC(=O)N/N=C/c2ccc(OCC(=O)NCc3ccco3)cc2)c1	0	3	-4	3	21576*
O=C(C[C@@H]1CC[C@H](NC(=O)C2CC2)[C@@H](CO)O1)NCc1ccccc1Cl	-1	.	.	.	.
O=C(CCCn1c(=S)[nH]c2ccc(Br)cc2c1=O)N1CCN(c2ccccn2)CC1	.	-2	-7	-6	16819*
CCN(CCNC(=O)C1CCN(Cc2nc(-c3ccc(Cl)cc3)oc2C)CC1)c1ccccc1	.	-5	-4	-9	22915*
Cc1cccc(NC(=O)c2cc(S(=O)(=O)NCc3ccco3)ccc2F)c1C	.	2	1	1	23011*
CC1(C)NC(=O)N(CC(=O)Nc2nc(-c3ccc(F)cc3)cs2)C1=O	.	3	-8	1	18087*
Cc1ccc(S(=O)(=O)NC2CCOC(C)(C)C2)cc1 (stereo unspecified)	.	-1	7	-11	3756
Cn1nnnc1SCCNCc1cccnc1	.	0	-3	4	11069

High-throughput results (PubChem BioAssay)
